This note sets out measurements from PubChem BioAssay (NCATS).

Test [1] is described as follows: qHTS profiling for inhibitors of Plasmodium falciparum proliferation (AID 504749). Further: nearly all actives have a fitted effect of over 60% in size.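 On activity, negative = inhibition: 0% = DMSO vehicle and full inhibition = artemisinin control.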 The following applies: P. falciparum in erythrocytes, SYBR Green DNA, 72 h. The essentials: (§1)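 Readout was DNA-dye fluorescence from lysed cultures, ex 485/em 535 nm. Parasitized red cells had grown 72 h with compound; data scaled between 0.29 uM artemisinin and DMSO wells and corrected using vehicle-only plates.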

A further test relates to 3D7. Described as above. The conditions noted are these: P. falciparum in erythrocytes, SYBR Green DNA, 72 h; series mostly up to 28.7 µM. The essentials: as §1
In the next test the test system is 7G8. Described as above. The following applies: P. falciparum in erythrocytes, SYBR Green DNA, 72 h; series mostly up to 28.7 µM. The essentials:
as §1

The next test relates to AA1029. Described as above. The following applies: P. falciparum in erythrocytes, SYBR Green DNA, 72 h; series mostly up to 28.7 µM. The essentials: as §1
The next test deals with AS120. The test is described as above. The following applies: P. falciparum in erythrocytes, SYBR Green DNA, 72 h; series mostly up to 28.7 µM. The essentials:
as §1

A further test relates to ATS189. The description is as above. The conditions noted are these: P. falciparum in erythrocytes, SYBR Green DNA, 72 h; series mostly up to 28.7 µM. The essentials: as §1
[2] abbreviates: at 28.7 µM (top of the series), parasite line A.
Setting [3] is: at 28.7 µM (top of the series), parasite line B.
The mark [4] stands for this setting: at 12.8 µM (top of the series), parasite line A.
Setting [5] is: at 12.8 µM (top of the series), parasite line B.

Each structure is given as a SMILES string. Records with an inconclusive call do not appear. Values without a mark were called inactive. The source made the active and inactive calls. The call rests on the fitted dose curve; in most records, active means well fitted inhibition curve with a large enough effect; inconclusive means small, poorly fitted or top-dose-only effect; inactive means flat fitted curve, though single readings scatter.
Potency means the concentration at half of the fitted maximal effect.

Take `CCC1Nc2cc(Cl)c(S(N)(=O)=O)cc2S(=O)(=O)N1` (stereo not drawn): the activity, negative = inhibition in test [1] (setting [2]) was 11%; in test [1] (setting [3]), 6.74%. For the same compound, the Potency result in the test on 3D7, with 7G8, in the test on AA1029, in the test on AS120 and in the test on ATS189 was “inactive” each time.

Regarding `Cc1ncc(CO)c(C=O)c1O`, the activity, negative = inhibition in test [1] (setting [2]) is 0.609%; in test [1] (setting [3]), 9.9%. The Potency entry with 3D7, with 7G8, with AA1029, with AS120 and in the test with ATS189 was “inactive” in each case.

Turning to `CCN(CC)CCNC(=O)c1cc(Br)c(N)cc1OC`, the activity, negative = inhibition in test [1] (setting [2]) was 1.38%; in test [1] (setting [3]), 3.74%. The Potency result in the test with 3D7, with 7G8, in the test with AA1029, in the test on AS120 and in the test on ATS189 was “inactive” in each case.

As for `CC(=O)NO`, the activity, negative = inhibition in test [1] (setting [2]) was -5.99%; in test [1] (setting [3]), 17.5%. Moreover, the Potency result in the test on 3D7, with 7G8, in the test on AA1029, with AS120 and in the test with ATS189 was “inactive” each time.

Consider `CC(=O)Nc1ccc(OC(=O)c2ccccc2OC(C)=O)cc1`, for which the activity, negative = inhibition in test [1] (setting [2]) is -24.5%; in test [1] (setting [3]), 5.15%. For the same compound, the Potency entry with 3D7, in the test with 7G8, in the test on AA1029, with AS120 and with ATS189 was “inactive” throughout.

Consider `COc1cc(NS(=O)(=O)c2ccc(N)cc2)ncn1`, for which the results for the activity, negative = inhibition in test [1] (setting [4]) and in test [1] (setting [5]) were 3.14% and 1.14%, respectively. Also, the Potency entry with 3D7, in the test with 7G8, in the test on AA1029, with AS120 and in the test with ATS189 was “inactive” in each case.

With `Cc1ccccc1OCC(O)CO` (stereo not drawn), the values for the activity, negative = inhibition in test [1] (setting [2]) and in test [1] (setting [3]) were 13.7% and 2.74%, respectively. Also, the Potency result in the test with 3D7, with 7G8, in the test with AA1029, with AS120 and in the test with ATS189 was “inactive” throughout.

In the case of `O=C(Nc1cccc(C2=NCCN2)c1)Nc1cccc(C2=NCCN2)c1`, the Potency is 8.91 µM (active) in test [1] (parasite line A); 11.2 µM (active) in test [1] (parasite line B); 10 µM (active) in the test with 3D7; 398 nM (active) in the test on 7G8; 7.08 µM (active) with AA1029; 2.82 µM (active) in the test on AS120. Also, the Potency with ATS189 is 2.82 µM (active).

Regarding `CNCCc1ccccn1`, the activity, negative = inhibition in test [1] (setting [4]) was 6.01%; in test [1] (setting [5]) it was 8.04%. The Potency result in the test with 3D7, in the test on 7G8, in the test with AA1029, in the test on AS120 and in the test with ATS189 was “inactive” each time.

In the case of `O=C(Nc1ncc([N+](=O)[O-])s1)c1cccs1`, the figures for the activity, negative = inhibition in test [1] (setting [2]) and in test [1] (setting [3]) were 5.2% and -2.66%, respectively. In addition, the Potency entry with 3D7, in the test with 7G8, in the test with AA1029, in the test on AS120 and in the test on ATS189 was “inactive” in each case.

For the compound `CCCc1ncc(C[n+]2ccccc2C)c(N)n1`, the activity, negative = inhibition in test [1] (setting [4]) was 11.9%; in test [1] (setting [5]), 12%. Moreover, the Potency entry in the test on 3D7, with 7G8, in the test with AA1029, in the test on AS120 and with ATS189 was “inactive” in each case.

Take `NC(=O)c1ccccc1O`: the activity, negative = inhibition in test [1] (setting [2]) was 4.99%; in test [1] (setting [3]), 15.1%. The Potency result in the test on 3D7, in the test with 7G8, with AA1029, with AS120 and in the test with ATS189 was “inactive” each time.

In the case of `CCCCCCCCCCCCSCCOCCO`, the activity, negative = inhibition was 9.57% in test [1] (setting [2]) and 14.6% in test [1] (setting [3]). In addition, the Potency entry with 3D7, in the test with 7G8, in the test with AA1029, in the test with AS120 and with ATS189 was “inactive” throughout.

As to `CCCCCCCCNC(C)C(O)c1ccc(SC(C)C)cc1` (stereo not drawn), the Potency is 1.26 µM (active) in test [1] (parasite line A); 0.562 µM (active) in test [1] (parasite line B); 0.794 µM (active) in the test with 3D7; 100 nM (active) with 7G8; 1 µM (active) in the test on AA1029; 0.891 µM (active) in the test on AS120. Also, in the test with ATS189, the Potency is 0.631 µM (active).

Turning to `Nc1ccc(S(=O)(=O)Nc2cnc3ccccc3n2)cc1`, the activity, negative = inhibition was -3.4% in test [1] (setting [2]) and -11.6% in test [1] (setting [3]). Further, the Potency result in the test with 3D7, in the test with 7G8, in the test with AA1029, in the test on AS120 and in the test on ATS189 was “inactive” in each case.

For `COP(=O)(OC)OC(c1ccc(Cl)cc1)P(=O)(OC)OC` (stereo not drawn), the activity, negative = inhibition in test [1] (setting [2]) is 10.6%; in test [1] (setting [3]), -3.59%. For the same compound, the Potency entry in the test with 3D7, with 7G8, with AA1029, in the test on AS120 and with ATS189 was “inactive” in each case.

For `CC(=O)OC[C@H]1O[C@@H](n2ncc(=O)[nH]c2=O)[C@H](OC(C)=O)[C@@H]1OC(C)=O`, the figures for the activity, negative = inhibition in test [1] (setting [2]) and in test [1] (setting [3]) were 3.78% and 0.953%, respectively. For the same compound, the Potency entry with 3D7, with 7G8, in the test on AA1029, in the test with AS120 and with ATS189 was “inactive” each time.

In the case of `FC1(F)C(F)(F)C(F)(F)C2(F)C(F)(F)C(F)(F)C(F)(F)C(F)(F)C2(F)C1(F)F` (stereo not drawn), the activity, negative = inhibition was 5.48% in test [1] (setting [2]) and 12.9% in test [1] (setting [3]). Moreover, the Potency entry with 3D7, in the test with 7G8, with AA1029, in the test on AS120 and in the test with ATS189 was “inactive” each time.

Turning to `C/C=C/C=N/NC(=O)c1ccncc1`, the activity, negative = inhibition is -1.02% in test [1] (setting [2]) and -0.189% in test [1] (setting [3]). Besides, the Potency result in the test with 3D7, with 7G8, with AA1029, in the test with AS120 and in the test on ATS189 was “inactive” in each case.
